The values that follow come from PubChem BioAssay.

Assay [1] has as its system Plasmodium falciparum Sir2 (PF13_0152, Sir2A). The experiment in a line: Plasmodium falciparum Sir2A binding compounds – biochemical, small-molecule microarray, 635 nm fluorescence, primary screen (AID 1098).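 Note: score merges spot fluorescence intensity with its signal-to-noise ratio.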 Conditions: fluorescence 635 nm, higher = more signal.
A short description of assay [2]: probe aDKK1 binding to arrayed compounds – biochemical, biotinylated probe, 635/667 nm fluorescence, primary screen (AID 1099).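 Note: score merges 667nm spot fluorescence with signal to noise across triplicate slides.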 Conditions: small-molecule microarray, higher = more signal.
Assay [3] in a line: probe aCHRDL2 binding to arrayed compounds – biochemical, biotinylated probe, 635/667 nm fluorescence, primary screen (AID 1100). Conditions: small-molecule microarray, higher = more signal.
Assay [4] is described as follows: change in splice reporter luminescence, either direction, cell-based, HEK293, spliceosome inhibition project, primary screen (AID 1101).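 Note: HEK293 cells carrying a splicing-competent luciferase reporter gene; test concentration not given here.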 The following applies: HEK293 splicing luciferase reporter, 24 h, higher = more signal, called active from +8 up or from −8 down. A general note: A reporter such as luciferase makes a cellular process visible.
The target of assay [5] is Fibroblast growth factor 10 (Homo sapiens) (UniProt O15520). Put plainly: compounds binding fibroblast growth factor 10 – biochemical, small-molecule microarray, 635 nm fluorescence, primary screen (AID 1102). Conditions: FGF10 binding, fluorescence 635 nm, higher = more signal.
Sequence of Fibroblast growth factor 10 (Homo sapiens) (O15520 whole entry, looked up): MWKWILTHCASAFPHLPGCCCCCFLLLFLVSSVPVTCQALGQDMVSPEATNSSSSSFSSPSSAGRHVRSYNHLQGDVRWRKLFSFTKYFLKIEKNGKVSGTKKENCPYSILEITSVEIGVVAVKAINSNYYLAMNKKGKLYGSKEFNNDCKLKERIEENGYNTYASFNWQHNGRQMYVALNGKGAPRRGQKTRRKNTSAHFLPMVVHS
The test system of assay [6] is glycogen synthase kinase-3 (GSK3A per assay name; protocol says GSK3B). Put plainly: compounds binding glycogen synthase kinase-3 – biochemical, small-molecule microarray, 635 nm fluorescence, GSK3A, primary screen (AID 1103). Note: the record names both GSK3A and GSK3B. Conditions: fluorescence 635 nm, higher = more signal.
Assay [7] concerns the target Epidermal growth factor receptor (Homo sapiens) (UniProt P00533). Put plainly: compounds binding epidermal growth factor receptor – biochemical, small-molecule microarray, 635 nm fluorescence, primary screen (AID 1104).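 Note: score merges 667 nm emission intensity with spot signal to noise over triplicate slides.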 Conditions: EGFR binding, higher = more signal.
For assay [8], the target named is Follistatin-related protein 3 (Homo sapiens) (UniProt O95633). The experiment in a line: compounds binding follistatin-related protein 3 – biochemical, small-molecule microarray, 635 nm fluorescence, primary screen (AID 1105).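 Note: score merges emission near 667 nm and signal to noise per printed spot across three slides.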 Conditions: FSTL3 binding, higher = more signal.
Sequence of Follistatin-related protein 3 (Homo sapiens) (O95633 whole entry, looked up): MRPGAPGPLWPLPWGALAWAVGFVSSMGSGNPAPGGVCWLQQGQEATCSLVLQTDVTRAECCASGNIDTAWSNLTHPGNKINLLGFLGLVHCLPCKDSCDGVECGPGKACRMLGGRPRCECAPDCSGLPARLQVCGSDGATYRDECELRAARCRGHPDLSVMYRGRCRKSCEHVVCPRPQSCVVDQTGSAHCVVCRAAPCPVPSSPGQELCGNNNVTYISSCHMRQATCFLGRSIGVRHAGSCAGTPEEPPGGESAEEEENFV
Assay [9] addresses Dickkopf-related protein 1 (Homo sapiens) (UniProt O94907). The experiment in a line: small molecules binding DKK1 protein – biochemical, small-molecule microarray, 635 nm fluorescence scan, primary screen (AID 1106).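 Note: score merges emission near 667 nm with signal to noise over three replicate slides.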 Conditions: higher = more signal.
Assay [10] deals with Inhibin beta A chain (activin A). Put plainly: small molecules binding activin A – biochemical, small-molecule microarray, 635 nm fluorescence scan, primary screen (AID 1107).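 Note: mouse activin A protein probed at 4.33 µg/mL on printed slides; score merges bound-protein fluorescence near 667 nm with spot signal-to-noise.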 The following applies: INHBA, higher = more signal.
In assay [11] the test system is Human papillomavirus type 1a protein E7 (residues 44-93). Put plainly: small molecules binding HPV E7 44-93 – biochemical, small-molecule microarray, residues 44-93, 635 nm fluorescence, primary screen (AID 1108).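 Note: E7 fragment applied at 1 µg/mL in TBST for 1 h at 4 C; score combines spot fluorescence with its signal to noise ratio.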 Conditions: fluorescence 635 nm, higher = more signal.
Assay [12] in a line: hepatitis C replication reporter changes, two-sided – Huh7 cells, luciferase reporter, HCV replication inhibitor project, primary screen (AID 1109).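 Note: huh7 hepatoma cells harbouring a luciferase neomycin HCV replicon reporter; luciferase luminescence as measure of HCV replicon replication; test concentration not given here.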 Conditions: Huh7 HCV replicon luciferase reporter, 48 h; higher = more signal.
Assay [13] has as its target Left-right determination factor 2 (Homo sapiens) (UniProt O00292). Put plainly: small molecules binding LEFTY2 protein – biochemical, small-molecule microarray, 635 nm fluorescence scan, primary screen (AID 1110). Conditions: higher = more signal.
In assay [14] the target is Calmodulin-1 (Homo sapiens) (UniProt P0DP23). Put plainly: small molecules binding calmodulin-1 with EGTA – biochemical, small-molecule microarray, Cy5-labelled CALM1, profiling panel (AID 1111).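 Note: labelled calmodulin applied in Tris saline Tween buffer holding calcium plus EGTA and DTT.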 The following applies: Cy5-CALM1 binding fluorescence, higher = more signal.
The target is the same in assay [15]. Put plainly: small molecules binding Ca-loaded calmodulin-1 – biochemical, small-molecule microarray, Cy5-labelled CALM1, plus calcium, artefact control for SMM control-protein annotation, profiling panel (AID 1112).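 Note: score merges spot fluorescence with signal to noise from triplicate slides.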 Conditions: Cy5-CALM1 binding fluorescence, higher = more signal.
Assay [16] is described as follows: probe aWnt5a binding to arrayed compounds – biochemical, biotinylated probe, 635/667 nm fluorescence, primary screen (AID 1113).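 Note: score merges 667 nm fluorescence intensity with signal-to-noise per printed feature.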 Conditions: small-molecule microarray, higher = more signal.
Assay [17] in a line: probe aShh binding to arrayed compounds – biochemical, biotinylated probe, 635/667 nm fluorescence, primary screen (AID 1114).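 Note: probe is biotin-labelled aShh protein from a stem cell growth factor screen; measures binding of labelled protein to compounds printed on the slide; score merges feature fluorescence at 667 nm with signal-to-noise.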 Conditions: small-molecule microarray, higher = more signal.
A short description of assay [18]: probe aNog binding to arrayed compounds – biochemical, biotinylated probe, 635/667 nm fluorescence, primary screen (AID 1115).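 Note: probe is biotinylated aNog protein used at 0.15 µg/mL for 1 h at 4 C; z-score combines 667 nm fluorescence of each spot with its signal to noise.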 The following applies: small-molecule microarray, higher = more signal.
Assay [19] has as its target Torsin-1A-interacting protein 1 (Homo sapiens) (UniProt Q5JTV8). Put plainly: compound microarray binding of lysate hLAP1 – cell lysate, small-molecule microarray, COS7 lysate, 635/667 nm fluorescence, primary screen (AID 1116). Conditions: 635 nm fluorescence, higher = more signal.
In assay [20] the target is Alpha-bungarotoxin (Bungarus multicinctus) (UniProt P60615). Put plainly: compounds binding labelled alpha-BTX control protein – biochemical, small-molecule microarray, Alexa647 label, 635/667 nm fluorescence, artefact control for SMM control protein annotation, profiling panel (AID 1117). Conditions: alpha-BTX-A647 binding fluorescence, higher = more signal.
Sequence of Alpha-bungarotoxin (Bungarus multicinctus) (P60615 whole entry, looked up): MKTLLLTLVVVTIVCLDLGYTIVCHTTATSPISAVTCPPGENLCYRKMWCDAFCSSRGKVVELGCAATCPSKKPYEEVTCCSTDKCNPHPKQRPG

Activity calls are given as the source filed them.

Sequence of Dickkopf-related protein 1 (Homo sapiens) (O94907 whole entry, looked up): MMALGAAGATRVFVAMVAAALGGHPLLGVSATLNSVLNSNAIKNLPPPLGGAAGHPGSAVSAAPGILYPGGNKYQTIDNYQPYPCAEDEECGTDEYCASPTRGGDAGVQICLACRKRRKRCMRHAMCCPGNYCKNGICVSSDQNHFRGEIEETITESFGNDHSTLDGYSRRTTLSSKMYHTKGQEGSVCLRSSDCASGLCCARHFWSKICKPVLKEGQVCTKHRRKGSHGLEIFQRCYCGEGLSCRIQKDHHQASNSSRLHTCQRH
Sequence of Torsin-1A-interacting protein 1 (Homo sapiens) (Q5JTV8 whole entry, looked up): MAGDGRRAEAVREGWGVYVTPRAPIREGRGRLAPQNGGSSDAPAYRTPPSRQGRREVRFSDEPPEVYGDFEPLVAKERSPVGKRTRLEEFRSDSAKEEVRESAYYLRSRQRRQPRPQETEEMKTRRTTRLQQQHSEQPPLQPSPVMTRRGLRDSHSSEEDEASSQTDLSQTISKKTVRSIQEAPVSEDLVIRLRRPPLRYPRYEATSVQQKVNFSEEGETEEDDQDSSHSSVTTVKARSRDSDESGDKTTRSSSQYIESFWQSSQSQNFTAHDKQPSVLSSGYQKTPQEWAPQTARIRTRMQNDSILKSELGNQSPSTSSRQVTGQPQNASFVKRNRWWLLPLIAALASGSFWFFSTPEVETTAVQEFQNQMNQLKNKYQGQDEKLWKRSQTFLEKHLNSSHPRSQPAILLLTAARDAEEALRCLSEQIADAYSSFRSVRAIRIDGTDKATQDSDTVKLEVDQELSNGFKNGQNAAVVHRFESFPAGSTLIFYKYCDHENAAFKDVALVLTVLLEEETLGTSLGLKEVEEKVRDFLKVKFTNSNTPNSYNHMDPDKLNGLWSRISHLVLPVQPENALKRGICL
Sequence of Epidermal growth factor receptor (Homo sapiens) (P00533 whole entry, looked up): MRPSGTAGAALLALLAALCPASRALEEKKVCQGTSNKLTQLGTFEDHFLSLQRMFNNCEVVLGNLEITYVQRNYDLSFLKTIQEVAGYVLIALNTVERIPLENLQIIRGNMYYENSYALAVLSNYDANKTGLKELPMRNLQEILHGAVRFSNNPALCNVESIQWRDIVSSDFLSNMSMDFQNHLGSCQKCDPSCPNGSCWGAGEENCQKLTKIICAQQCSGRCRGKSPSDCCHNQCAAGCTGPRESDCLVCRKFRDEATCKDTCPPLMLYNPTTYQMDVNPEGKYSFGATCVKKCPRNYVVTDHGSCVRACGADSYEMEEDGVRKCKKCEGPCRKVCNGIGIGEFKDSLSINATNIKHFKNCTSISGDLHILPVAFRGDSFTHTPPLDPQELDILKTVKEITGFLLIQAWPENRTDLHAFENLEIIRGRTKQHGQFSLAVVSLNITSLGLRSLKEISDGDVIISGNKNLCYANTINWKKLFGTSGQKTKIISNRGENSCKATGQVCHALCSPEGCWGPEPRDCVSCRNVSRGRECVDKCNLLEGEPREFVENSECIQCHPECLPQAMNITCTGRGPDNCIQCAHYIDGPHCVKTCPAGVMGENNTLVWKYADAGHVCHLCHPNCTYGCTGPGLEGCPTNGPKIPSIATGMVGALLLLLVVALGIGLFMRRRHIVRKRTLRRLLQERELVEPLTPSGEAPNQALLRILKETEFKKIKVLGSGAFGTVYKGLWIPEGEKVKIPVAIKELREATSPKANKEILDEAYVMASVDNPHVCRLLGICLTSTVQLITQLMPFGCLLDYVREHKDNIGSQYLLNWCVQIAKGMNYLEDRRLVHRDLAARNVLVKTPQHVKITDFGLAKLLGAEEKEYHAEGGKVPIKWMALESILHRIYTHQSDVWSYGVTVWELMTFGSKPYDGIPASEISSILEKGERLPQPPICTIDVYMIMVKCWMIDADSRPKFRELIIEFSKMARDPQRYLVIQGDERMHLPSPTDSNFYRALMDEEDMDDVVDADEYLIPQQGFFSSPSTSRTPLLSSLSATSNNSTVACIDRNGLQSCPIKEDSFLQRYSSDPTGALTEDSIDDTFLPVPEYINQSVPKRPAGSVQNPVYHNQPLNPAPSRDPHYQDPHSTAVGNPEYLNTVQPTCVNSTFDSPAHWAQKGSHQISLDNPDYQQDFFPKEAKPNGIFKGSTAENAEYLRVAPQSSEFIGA
Sequence of Left-right determination factor 2 (Homo sapiens) (O00292 whole entry, looked up): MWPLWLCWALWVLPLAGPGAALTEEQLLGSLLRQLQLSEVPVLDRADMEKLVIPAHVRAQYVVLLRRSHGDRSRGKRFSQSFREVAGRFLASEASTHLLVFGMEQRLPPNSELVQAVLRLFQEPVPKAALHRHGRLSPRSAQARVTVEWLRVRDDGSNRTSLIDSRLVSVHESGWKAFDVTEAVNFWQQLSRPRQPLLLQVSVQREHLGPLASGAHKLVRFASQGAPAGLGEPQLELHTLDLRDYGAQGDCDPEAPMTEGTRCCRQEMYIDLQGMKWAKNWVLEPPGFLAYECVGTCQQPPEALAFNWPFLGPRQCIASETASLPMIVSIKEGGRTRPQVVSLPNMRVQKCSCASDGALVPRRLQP

Consider `COCCCNC(=O)[C@@]1(C)c2ccccc2C(=O)N(Cc2ccc(OC(F)(F)F)cc2)[C@H]1c1ccc(CO)cc1`, for which the composite z-score is 0.655 in assay [1]; 0.506 in assay [2]; 0.973 in assay [3]; -0.527 in [5]; -1.3 in assay [6]; -1.11 in assay [7]. In addition, the composite z-score is -0.851 in assay [8]; -0.401 in [9]; 0.153 in assay [10]; -1.56 in assay [11]; -0.738 in [13]; -0.579 in assay [14]. Moreover, the composite z-score in [15] is 0.751; in assay [16] it was -0.109; in assay [17] it was -0.2; in assay [18], -0.546; in assay [19] it was -0.668; in assay [20] it was -1.16. Further, the figures for the z-score in assay [4] and in assay [12] were -0.346 (inactive) and -0.302, respectively.

With `Cn1c(=O)n2n(c1=O)[C@H]1[C@H](O)[C@@H]3O[C@@H]3C(=NOC[C@@H](O)COCc3ccco3)[C@H]1CC2`, the composite z-score in assay [1] was 0.608; in assay [2], -0.198; in assay [3] it was -0.505; in [5], 0.131; in assay [6], 0.698; in assay [7], 0.475. Besides, the composite z-score in assay [8] came to 0.541; in [9], 0.0999; in assay [10], 0.0409; in [11] it was 0.499; in [13], 0.83; in assay [14], 0.132. For the same molecule, the composite z-score in assay [15] was -0.844; in assay [16] it was -0.216; in [17] it was -0.468; in [18], 0.964; in [19], 0.314; in assay [20] it was 0.318. Moreover, the values for the z-score in assay [4] and in [12] were -0.695 (inactive) and 0.481, respectively.

As to `COC(=O)[C@@]1(Cc2ccc(F)cc2)[C@@H]2C(=CC(=O)[C@H]2CC(=O)C(=O)N(C)C)CN1C(=O)c1ccccc1`, the composite z-score was 0.346 in [1]; 1.31 in [2]; 0.921 in [3]; 0.625 in assay [5]; 1.29 in assay [6]; -0.0946 in assay [7]. In addition, the composite z-score in assay [8] is 1.06; in assay [9], -0.251; in assay [10] it was 0.637; in assay [11] it was 1.46; in assay [13], 0.45; in assay [14] it was 1.98. Besides, the composite z-score was found to be 1.21 in assay [15]; 0.0839 in assay [16]; 1.21 in assay [17]; 0.896 in assay [18]; 1.52 in assay [19]; 0.954 in assay [20]. Besides, the z-score in [4] was -1.17 (inactive); in assay [12] it was -2.09.

For `COC(=O)[C@H](C)NC(=O)CCC1CC(OC(=O)NCc2ccc3c(c2)OCO3)CC2(CCCC(COC(=O)NCCOc3ccccc3)O2)O1` (stereo not given in full), the composite z-score is 0.46 in assay [1]; -0.211 in [2]; -0.636 in assay [3]; 0.658 in assay [5]; 1.29 in [6]; 0.536 in [7]. The composite z-score in assay [8] is 0.649; in assay [9] it was 0.679; in assay [10], 0.0689; in assay [11], 0.966; in assay [13] it was 0.581; in [14] it was -0.0874. Besides, the composite z-score in assay [15] is -0.604; in assay [16], -0.129; in [17], -0.138; in [18], -0.283; in assay [19], 0.267; in [20], 0.83. The z-score is -2.8 (inactive) in [4] and -0.424 in assay [12].

With `COC(=O)[C@@]1(Cc2ccc(F)cc2)[C@H]2c3cc(C(=O)N(C)C)n(Cc4ccc(OC)c(OC)c4)c3C[C@H]2CN1C(=O)c1ccccc1`, the composite z-score in [1] is -0.236; in assay [2] it was 1.08; in [3], 0.43; in assay [5], 0.495; in assay [6], -1.21; in assay [7], 0.278. Besides, the composite z-score in [8] is -0.32; in assay [9] it was -0.686; in assay [10] it was 0.939; in [11], 0.0897; in assay [13], -0.137; in assay [14], 0.482. In addition, the composite z-score came to 0.0167 in assay [15]; 0.0833 in assay [16]; 0.299 in assay [17]; 0.338 in assay [18]; 0.0894 in assay [19]; 0.0611 in [20]. In addition, the z-score in assay [4] is -3.2 (inactive); in assay [12], -1.44.
